# Test results reported in ChEMBL document CHEMBL1157539, “Thousands of chemical starting points for antimalarial lead identification” (Nature, 2010).
# Experiments:
# Assay type in all cases: functional
# [1] = test system: Plasmodium falciparum; assay: GSK_TCMDC: Inhibition of Plasmodium falciparum 3D7 in whole red blood cells, using parasite LDH activity as an index of growth. Test compounds present at 2uM
# [2] = test system: Plasmodium falciparum; assay: GSK_TCMDC: Inhibition of Plasmodium falciparum Dd2 in whole red blood cells, using parasite LDH activity as an index of growth. Test compounds present at 2uM
# [3] = test system: HepG2; assay: GSK_TCMDC: Percent inhibition of human HepG2 cell line. Test compounds present at 10uM.
Compound,Inhibition [1] [%],Inhibition [2] [%],Inhibition [3] [%]
CCC(=O)OC(CCN(CC)CC)(c1ccccc1)c1ccccc1,98,6,30
Oc1cc(Nc2ccnc3cc(-c4ccc(CN5CCCCC5)o4)ccc23)c(Cl)cc1F,100,81,30
CCN(C)CCCn1c(N(C)C)nc2cc(-n3cnc4cc(-c5ccc(Cl)cc5)sc4c3=O)ccc21.O=C(O)C(F)(F)F,80,12,83
O=C(/C=C/c1ccc(Cl)c(Cl)c1)N1CCC(CCN2CCC(c3c[nH]c4cc5c(cc34)OCO5)CC2)CC1,99,65,46
CC(Cc1ccc(OCCCCOc2ccccc2)cc1)NCCc1ccc(Oc2ccccc2)cc1 (stereo not drawn),89,95,99
COc1ccc(CN2CCC2=O)c(OC)c1,98,96,0
FC(F)(F)c1ccc2[nH]c(-c3cccc(-c4ccc(CNCCN5CCNCC5)cc4)c3)nc2c1.O=C(O)C(F)(F)F,96,0,17
COc1cc(CCOc2c(C)nc(N)nc2N)cc(OC)c1OC.Cl,93,0,59
O=C(NCc1ccccc1)Nc1ccc(-c2ccc(-c3nc4cc(C(F)(F)F)ccc4[nH]3)cc2)cc1,99,23,40
COc1ccc(C(=O)N2CCN(c3ccc([N+](=O)[O-])c(NC4CC4)c3)CC2)cc1Br,99,68,6
CC(C)c1ncc(-c2ccncc2)c(C2CCC(CNC(=O)c3ccncc3)CC2)n1 (stereo not drawn),85,49,0
